This is a sample that favours compounds with a hit; in the whole collection about 3.9% have one here.
Vc quorum ag – induces V. cholerae light production without autoinducers; V. cholerae BH1578 lux reporter, luminescence, 6 h; activation, % at 18.7 µM; 0.16% of 350,000 active; AID 588436; in the data active means activation mostly above about 9.7%, no sharp cut-off; inconclusive means no clear call, values can overlap the other calls; inactive means mostly below about 3.7%
BoNT-A LC inh2 – inhibitors of Botulinum neurotoxin A light chain protease; 0.17% of 360,000 active; multiplex microsphere protease substrate cleavage, flow cytometry; AID 588499; inhibition, % at 10 µM
Autofluor counter – compound fluorescence in toxin protease inhibitor counterscreen; compound autofluorescence counterscreen, microsphere flow cytometry; stronger effect = higher value; AID 624483; fluorescence intensity (concentration not given with the values); 3.1% of 360,000 active; in the data active means fluorescence intensity above about 16000; inconclusive means no clear call, values can overlap the other calls
MazEF act – activators of E. coli MazEF toxin-antitoxin RNase | 0.32% of 350,000 active | activation, % at 20 µM | P0AE70 | FAM/BHQ RNA-DNA oligo cleavage fluorescence, 5 h; in the data active means activation above about 50%
Target sequence (P0AE70 whole entry, looked up): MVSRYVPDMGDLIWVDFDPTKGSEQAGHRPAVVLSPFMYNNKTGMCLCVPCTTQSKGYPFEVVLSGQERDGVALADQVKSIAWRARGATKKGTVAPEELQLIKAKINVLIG
BoNT-F LC inh – BoNT F light chain protease inhibition; Multiplex microsphere protease cleavage assay, flow cytometry; inhibition, % at 10 µM; 0.22% of 360,000 active; in the data active means inhibition above about 35%, passing the limit was not always enough; inconclusive means no clear call, values can overlap the other calls
Anthrax LF prot – inhibitors of Bacillus anthracis lethal factor protease | P15917 | multiplex microsphere protease cleavage assay, LF | inhibition, % at 10 µM | 0.12% of 360,000 active | AID 588501
Each line names hits and unclear results; the compound was inactive in the other large screens; ! = not active in a repeat. Unless noted, no stated cut-off is given here; in the data, active means inhibition above about 30%; inconclusive means no clear call, values can overlap the other calls; inactive means below that.

O=C(c1ccccc1)N1CCN(C2c3cccc4cccc(c34)C2NS(=O)(=O)c2ccccc2)CC1 (stereo not given)	Autofluor counter 23933
CCOC(=O)c1oc2cccc(O)c2c1CN(Cc1ccccc1)C(C)=O	BoNT-A LC inh2 inconclusive, Autofluor counter 20279
COc1ccc(-c2cc(C(=O)Nc3ccccc3SC)no2)cc1	none
Cc1csc(Sc2nc3c(c(=O)[nH]c(=O)n3C)n2Cc2ccccc2Cl)n1	none
COc1ccc(OCC(=O)Nc2nonc2NC(=O)COc2ccc(OC)cc2)cc1	none
Cc1ccc(C)c(N2CCN(C(=O)c3ccc(CS(=O)(=O)c4ccccc4C)o3)CC2)c1	none
O=C(N/N=C/c1ccc(Sc2nc3ccccc3s2)c([N+](=O)[O-])c1)c1ccccn1	MazEF act 101
N#C/C(=C/c1ccc(-c2ccc(S(N)(=O)=O)cc2)o1)C(=O)Nc1ccccc1	MazEF act 101
Cc1nn(-c2ccccc2C(=O)O)c(=O)c2ccccc12	Autofluor counter 22783
O=C(NCc1ccco1)c1[nH]c(C(F)(F)F)nc1-c1ccccc1	none (no result: Vc quorum ag, MazEF act)
CCc1nc2c(OCCc3cccc(OC)c3)cccn2c1N(C=O)Cc1ccc(OC)cc1	none (no result: MazEF act)
O=C1c2cccc(NCCNCCO)c2C(=O)c2cccc(NCCNCCO)c21	none
Cc1ccccc1Nc1nnc(-c2ccc(C(=O)NCCO)cc2)c2ccccc12	none
COc1nc(NCc2cccnc2)nc(OC)n1	BoNT-A LC inh2 inconclusive, Autofluor counter 16316
COc1ccc(C(CNC(=O)c2nn(-c3ccccc3)c(=O)c3ccccc23)N2CCOCC2)cc1 (stereo not given)	none
O=C1N(CN2CCN(c3cccc(Cl)c3)CC2)c2ccccc2C12OCCCO2	Autofluor counter 21061
CCc1ccccc1N1CC(C(=O)Nc2cc(C)on2)CC1=O (stereo not given)	none
Cc1c(/C=N/NC(=O)c2cccnc2)c2ccccc2n1Cc1ccccc1	Autofluor counter 24760
COc1c(F)c(F)c(C(=O)Nc2ccc(N3CCN(C(C)=O)CC3)c(Cl)c2)c(F)c1F	BoNT-A LC inh2 inconclusive, Autofluor counter 17323
COCCOC(=O)C1=C(C)Nc2nc(C)nn2C1c1ccc(F)cc1 (stereo not given)	BoNT-A LC inh2 inconclusive, Autofluor counter 18889!
Cc1ccc(Cl)c2c(N=Nc3ccccc3)c(O)[nH]c12	MazEF act active, BoNT-F LC inh inconclusive
CCCCCOC(=O)C(C)Sc1n[nH]c(=O)[nH]c1=O (stereo not given)	none
O=[N+]([O-])c1nn(-c2cccc(Cl)c2)n(O)c1=NCc1cccnc1	BoNT-F LC inh 35
CC(=O)Nc1nonc1-c1ccccc1	BoNT-A LC inh2 inconclusive, Autofluor counter 20934
O=C(CCS(=O)(=O)c1ccc(Br)cc1)N1CCN(c2ccc(Cl)cc2)CC1	Autofluor counter 20319
Cc1cc(C)cc(C(=O)N2CC(C)OC(C)C2)c1 (stereo not given)	BoNT-A LC inh2 inconclusive, Autofluor counter 22829
CCOC(=O)c1sc(=S)n(-c2ccccc2)c1N	none
CCCn1c(=O)c(C(=O)Nc2ncccc2C)c(O)c2ccccc21	none
CC1=C(C(=O)OCc2ccccc2)C(/C=C/c2ccccc2)NC(=S)N1 (stereo not given)	none
O=C(Nc1ccccc1C(=O)O)c1cccc(NC(=O)c2ccccc2Br)c1	BoNT-F LC inh inconclusive
O=C(c1cc2c(s1)CCCC2)N1CCC2(CC1)OCCO2	BoNT-A LC inh2 inconclusive, Autofluor counter 23757
Cn1c(SCc2cccc(F)c2)nnc1-c1ccccn1	Autofluor counter 16789
Cc1cc(C(=O)CN2C(=O)c3ccccc3C2=O)c(C)n1Cc1cccs1	Autofluor counter 24091, MazEF act 68
CC(C)(C)N(Cc1ccccc1)C(=O)COC(=O)CCN1C(=O)C2CC=CCC2C1=O (stereo not given)	none
Fc1ccccc1CSc1ncnc2sc3c(c12)CCCC3	none
CN(C)CCNC(=O)c1cc2cc(Br)ccc2oc1=O	none
CC1(C)CC(=O)C=C(Nc2cccc(F)c2)C1	none
CCNC(=O)CN(c1ccc(CC)cc1)S(C)(=O)=O	BoNT-A LC inh2 inconclusive, Autofluor counter 23318
CCOc1ccc2nc3ccc4[nH]onc4c3c2c1	BoNT-A LC inh2 inconclusive, BoNT-F LC inh 50
N#C/C(=C/c1ccc(N2CCCCCC2)o1)c1cccc(F)c1	Autofluor counter 28830
CC1(C)CC(=O)c2sc(NC(=O)C3CC3)nc2C1	none
COc1ccc(S(=O)(=O)N2CCCOC2CNC(=O)C(=O)NCCCN2CCOCC2)cc1C (stereo not given)	none
C=CCCCOc1ccc(C(=O)O)cc1	Autofluor counter 21372
N#Cc1cc(-c2ccccc2)cnc1Sc1ccc(Cl)cc1	Autofluor counter 24808
Oc1ccc(C=NCC2COc3ccccc3O2)cc1 (stereo not given)	Autofluor counter 20126
N#C/C(=C\c1cccc(Br)c1)C(=O)N1CCCCC1	none
CCN(CC)C(=O)COc1ccc(S(=O)(=O)N2CCCC2)cc1	BoNT-F LC inh inconclusive
COc1cc(SC)ccc1C(=O)N(Cc1ccccc1)c1ccccn1	none (no result: BoNT-A LC inh2, Autofluor counter, BoNT-F LC inh, Anthrax LF prot)
CCOC(=O)N1CCN(CC(=O)N2c3ccccc3CC2C)CC1 (stereo not given)	Autofluor counter 25433
CCCN(C(=O)CCNC(=O)c1ccc(Cl)cc1)c1c(N)n(Cc2ccccc2)c(=O)[nH]c1=O	Autofluor counter inconclusive
COc1cc(NS(=O)(=O)c2ccc(NC(=O)c3ccco3)cc2)nc(OC)n1	Autofluor counter 17434
Cc1ccc(CNC(=O)C(=O)Nc2nccs2)cc1	none
COC(=O)c1c(NC(=O)c2nn(C)cc2Cl)sc2c1CCCC2	BoNT-A LC inh2 inconclusive, Autofluor counter 20893
COc1ccc(NC(=O)c2oc3ccccc3c2NC(=O)c2ccco2)cc1	Autofluor counter 21689
CCOc1ccc(-c2nc(C#N)c(NCC3CCCO3)o2)cc1 (stereo not given)	BoNT-A LC inh2 inconclusive, Autofluor counter inconclusive, Anthrax LF prot inconclusive
Cc1ccc(Cn2cccc(-c3nc4ccccc4s3)c2=O)cc1	MazEF act 74.4
CC1(c2nnnn2-c2ccc3c(c2)OCCO3)CCC(=O)N1CCc1ccccc1F (stereo not given)	none (no result: Vc quorum ag, MazEF act)
C/C(=N\Nc1nc(N)cc(Cl)n1)c1cccc(N)c1	none
COc1cccc(-c2nnc3sc(-c4ccco4)nn23)c1	none
Cc1ccc(-c2noc(CN(C(=O)Cc3ccccc3)C(C)C)n2)cc1	BoNT-A LC inh2 inconclusive, Autofluor counter 19931
Cc1ccc(S(=O)(=O)c2c(N)n(NC(=O)c3ccccc3C)c3nc4ccccc4nc23)cc1	Autofluor counter 22674
Cn1c(CN2CCN(CCO)CC2)c(C#N)c2ccccc21	BoNT-F LC inh inconclusive
Cc1cccc(-n2[nH]c(C)c(C=Nc3ccc4[nH]c(=O)[nH]c4c3)c2=O)c1	MazEF act 154
COc1ccc(C(=O)NCc2ccc(N3CCN(C(=O)OC(C)(C)C)CC3)cc2)cc1	Autofluor counter 22812
CCc1ccc([C@@H]2CC(=O)[C@@H]3CN(S(=O)(=O)c4ccccc4)[C@H](c4ccc(OC)cc4)C[C@@H]3N2S(=O)(=O)c2ccc(C)cc2)cc1	none (no result: Vc quorum ag, MazEF act)
Cc1ccc(NC(=O)c2ccc(-n3cccn3)c([N+](=O)[O-])c2)cc1	Autofluor counter 16419
C(#Cc1ccccc1)CN1CCOCC1	none
CCOc1cc(Br)ccc1S(=O)(=O)N1CC(C)OC(C)C1 (stereo not given)	Autofluor counter 20570
O=c1oc2ccccc2cc1-c1nc2c(s1)CCc1ccccc1-2	BoNT-A LC inh2 64

Assay outcomes from PubChem BioAssay.
